p53null 39C kill – qHTS Screen for Compounds that Selectively Target Cancer Cells with p53 Mutations: Cytotoxicity of p53 Null Cells at the Nonpermissive Temperature | AID 904, 2007 | H1299 p53-null (neo) cells, 39C, ATPlite viability, 24 h | Potency, µM (series often up to 46.1 µM), without a hit: at the top dose activity, negative = cell killing, actives largely listed as cytotoxic | actives 0.97% (n = 55,000);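 note: 0% = DMSO only and -100% = full killing by 100 µM tamoxifen; nearly all actives have a fitted effect of over 50% in size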
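Temperature-shift cytotoxicity format: compound titrations on p53-null or A138V-expressing H1299 cells held 24 hr at 39C, cell ATP then measured, AC50 from Hill model.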
GALC G270D act – A Novel Cell-Based Assay to Identify Small Molecules for B -Galactocerebrosidase | actives 0.1% (n = 45,000) | AID 1159614, 2016 | 145M-Twi-hGALC-G270D cells (Twitcher mouse brain line with human GALC G270D), HMU-beta-Gal fluorescence, 48 h | P54803 | Potency, µM (titrated, usually from 57.5 µM), actives largely listed as activators; note: 0% is about no effect; nearly all actives have a fitted effect of over 65% in size
Target sequence (P54803 whole entry G286D): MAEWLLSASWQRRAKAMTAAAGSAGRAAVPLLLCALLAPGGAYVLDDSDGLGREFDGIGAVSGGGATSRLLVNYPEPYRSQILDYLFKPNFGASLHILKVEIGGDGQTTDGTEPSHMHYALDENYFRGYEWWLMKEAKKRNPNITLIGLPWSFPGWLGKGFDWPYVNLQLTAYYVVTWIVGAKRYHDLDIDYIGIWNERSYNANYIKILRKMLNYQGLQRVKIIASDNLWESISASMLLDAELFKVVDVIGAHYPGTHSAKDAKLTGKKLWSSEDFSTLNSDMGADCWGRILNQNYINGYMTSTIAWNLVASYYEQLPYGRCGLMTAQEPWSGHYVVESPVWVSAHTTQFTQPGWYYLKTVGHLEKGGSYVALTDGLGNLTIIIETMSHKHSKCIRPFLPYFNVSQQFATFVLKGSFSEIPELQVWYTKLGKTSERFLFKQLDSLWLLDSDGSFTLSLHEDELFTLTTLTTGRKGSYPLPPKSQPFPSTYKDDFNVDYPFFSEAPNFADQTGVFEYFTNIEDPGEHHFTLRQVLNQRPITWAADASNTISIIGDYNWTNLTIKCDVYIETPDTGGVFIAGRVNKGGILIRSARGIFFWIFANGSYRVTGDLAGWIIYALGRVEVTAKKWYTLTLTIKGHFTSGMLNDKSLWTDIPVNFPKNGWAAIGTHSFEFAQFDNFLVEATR
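Live 145M-Twi cells (Twitcher mouse brain-derived, GALC-null) stably expressing human GALC-G270D, with a wild-type GALC line, were compound-treated. Residual GALC activity was then read as fluorescence from 0.1 mM final HMU-β-gal at pH 5.2; higher signal means activation.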
p53null 32C tox – qHTS Screen for Compounds that Selectively Target Cancer Cells with p53 Mutations: Cytotoxicity of p53 Null Cells at the Permissive Temperature; H1299-neo p53 null cells, ATP luminescence, 24 h, 32C; Potency, µM (series often up to 46.1 µM), without a hit: top-dose activity change, negative = cytotoxicity, hits mostly cytotoxic; actives 0.62% (n = 55,000); AID 903, 2007;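 note: 0% = DMSO only and -100% = full killing by 100 µM tamoxifen; nearly all actives have a fitted effect of over 55% in size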
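H1299-neo (p53 null) cells, 600/well, treated 24 h at 32C with compound up to 46 uM; ATPlite luminescence viability, normalized to DMSO and 100 uM tamoxifen; AC50 by Hill fit.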
pS6 MEF inh – Acumen qHTS Assay for Inhibitors of the mTORC1 Signaling Pathway in MEF (Tsc2-/-, p53-/-) Cells: Sytravon | AID 493208, 2011 | Tsc2-/- p53-/- MEF, phospho-rpS6 immunofluorescence/PI, 24 h | actives 0.78% (n = 44,000) | Potency, µM (titrated, usually from 38.3 µM), without a hit: at the highest dose activity change, negative = inhibition, most hits filed as inhibitors;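 note: plate controls were DMSO for no effect and rapamycin for full effect; nearly all actives have a fitted effect of over 50% in size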
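Plate MEFs (Tsc2-/-, p53-/-, empty vector) in DMEM/10% FBS; after 24 h add compound, incubate 24 h at 37 degree Celsius; fix in PFA/TX-100, block, stain phospho-rpS6 and 10 uM PI; scan at 488 nm; report % positive cells.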
S16 viability – Cell viability qHTS assay in S16 Pmp22-F2sN cells; S16 Pmp22-F2sN Schwann cells viability, CellTiter-Glo, 24 h; Potency, µM (doses to about 57.5 µM), for the others: at the highest dose activity change, negative = cytotoxicity, hits mostly cytotoxic; actives 0.48% (n = 43,000); AID 1508642, 2021; note: % is set by controls: 0 for no effect and ±100 for the full control effect; nearly all actives have a fitted effect of over 65% in size
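Luminescence from CellTiter-Glo, read by CCD camera after a 15 min room-temperature incubation, served as the viability signal. Reporter Schwann cells (S16 Pmp22-F2sN) had been treated with pin-transferred compounds for 24 h at 37C.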
PMP22 txn prim – Cell-based coincidence reporter assay to measure PMP22 gene transcription in S16 Pmp22-F2sN cells - Primary screen; S16 Pmp22-F2sN Schwann cells (luciferase reporters placed in the Pmp22 gene), FLuc/NLuc coincidence luminescence, 24 h; Potency, µM (top dose mostly 57.5 µM), for inactives: at the top dose activity change, negative = inhibition, most hits filed as inhibitors; actives 2% (n = 43,000); AID 1508649, 2021; active = clear falling dose curves in both reporters; inconclusive = both reporters move, but less clearly or upward; inactive = either reporter flat; the % is the NLuc reporter signal; note: % is set by controls: 0 for no effect and ±100 for the full control effect
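Reporter cells (S16 Pmp22-F2sN, 500–1,000 per well) exposed to compounds for 24 h, 37C, 5% CO2; lysis with FLuc read after 10 min, then Stop&Glo and NLuc read after 10 min.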
An asterisk follows results filed as active; i = inactive; ? = inconclusive; · = no result shown; [ ] = another dose, or the depositor's remark. Most compounds without a hit are left out; they make up all but 3% or so of the library. Unless noted, calls come from the whole dose curve; as a rule, active = well fitted curve in the direction sought with a large enough effect; inconclusive = small, poorly fitted or top-dose-only effect, or another doubt; inactive = no such curve, though single readings can be large; an effect the other way counts as inactive or inconclusive. Potency is the fitted concentration of half-maximal effect.

SMILES	p53null 39C kill	GALC G270D act	p53null 32C tox	pS6 MEF inh	S16 viability	PMP22 txn prim
O=C(NCCc1ccccc1Cl)c1ccc(Cn2c(=O)c3cccn3c3cccnc32)cc1	10µM*	i	?	4.5%	0.7%	?
CSc1ncc(Cl)c(C(=O)Nc2nc3ccc(F)cc3s2)n1	-8.5%	i	6.0%	3.7%	?	-10.6%
COc1ccc(CNC(=O)C(=O)NCC(c2ccc3c(c2)OCO3)N2CCOCC2)cc1 (stereo not drawn)	1.1%	i	4.0%	-1.9%	-0.3%	-1.4%
COc1ccc(/C=C/C(=O)Nc2ccc3nc4c(c(Nc5ccccc5OC)c3c2)CCCC4)cc1	?	i	-8.6%	2.33µM*	?	?
CC(=O)c1ccc(N2CCN(S(=O)(=O)c3ccc4c(c3)CC(C)N4C(=O)C3CCC3)CC2)cc1 (stereo not drawn)	-10.6%	i	-6.1%	-7.3%	?	12.8µM*
N#Cc1c(C(F)(F)F)cc(-c2cccs2)nc1SCC(=O)Nc1cccc(Br)c1	?	i	-9.5%	11.7µM*	1.4%	-1.1%
COC(=O)c1c(C)oc2ccc(N(C(=O)c3ccncc3)S(=O)(=O)c3ccc(OC)cc3)cc12	?	i	6.1%	?	?	5.32µM*
Cc1ccccc1CCNC(=O)c1ccc2c(c1)nc1n2CCOC1	3.16µM*	i	7.94µM*	0.1%	-1.6%	6.9%
COc1ccc(C(=O)Nc2nc3ccc(S(C)(=O)=O)cc3s2)cc1	-10.8%	·	-1.4%	·	·	·
CCC(=O)N1N=C(c2ccc(C)o2)CC1c1ccc(Br)cc1 (stereo not drawn)	·	·	-11.0%	·	·	·
Cc1ccc(-c2c(C)n3c4c(=O)n(C)c(=O)n(C)c4nc3n2CCCO)cc1	-11.7%	i	-6.5%	-4.5%	31.6µM*	?
Cc1ccccc1CCNC(=O)c1ccc2c(c1)nc1n2CCCCC1	1.26µM*	i	2µM*	-0.5%	0.1%	4.4%
O=C(Nc1cccc(Br)c1)c1cc(-c2ccc3c(c2)OCCO3)on1	?	i	?	-3.3%	5.3%	-10.8%
CCOc1ccc(CNC(=O)C2CCN(S(=O)(=O)c3c(C)noc3/C=C/c3ccc(C)cc3)CC2)cc1OC	-2.6%	i	-3.7%	5.2%	4.9%	0.5%
COc1cccc(NC(=O)N(Cc2c[nH]c3ccccc23)C2CCCCC2)c1	-13.8%	i	11.3%	-8.0%	16.5%	-23.3%
CCc1ccc(C(=O)c2cnc3ccc(F)cc3c2S(=O)(=O)c2ccccc2)cc1	78.0%	i	26.2%	11.7µM*	-29.9%	?
O=S(=O)(Nc1cccc(-c2ccc(N3CCCC3)nn2)c1)c1ccc(F)cc1F	9.2%	i	-13.9%	0.6%	24.2%	-3.7%
O=C(NCc1ccco1)c1ccc(Cn2c(SCc3ccc(F)cc3)nc3cccnc32)cc1	12.6µM*	i	?	-15.1%	-17.7%	-29.8%
CCn1c(C)cc(/C=C2/SC(=S)NC2=O)c1C	·	·	17.8µM*	·	·	·
O=C(NCCS(=O)(=O)N1CCN(c2ccccc2F)CC1)C1CC(=O)N(c2ccc(F)cc2)C1 (stereo not drawn)	-16.6%	i	-3.6%	-5.2%	2.9%	4.1%
COc1cc(C(=O)Nc2nc3c(s2)Cc2c(Br)ccc(OC)c2-3)cc(OC)c1OC	-25.6%	i	-22.9%	0.3%	25.1µM*	?
CCCOc1cccc(C2c3c(-c4ccccc4O)n[nH]c3C(=O)N2Cc2ccco2)c1 (stereo not drawn)	17.8µM*	i	44.1%	14.7µM*	-1.9%	?
CCCN(CCC)C(=O)c1c2c(nc3ccccc13)C(=O)N(C1CCCCC1)C2	16.7%	i	1.6%	-2.6%	6.4%	-41.1%
O=C1COc2ccc(-c3cc(-c4ccc(F)cc4)c4c(n3)-c3cc(Cl)ccc3OC4)cc2N1	·	i	·	-4.6%	12.7%	-23.2%
CC(=O)c1ccc(NS(=O)(=O)c2ccc(-c3cnc(C4CC4)o3)cc2)cc1	0.2%	i	?	-1.5%	6.0%	-2.6%
SMILES	p53null 39C kill	GALC G270D act	p53null 32C tox	pS6 MEF inh	S16 viability	PMP22 txn prim
Cc1ccc2[nH]c(=O)c3cc(C(=O)NCCCN4CCC(C)CC4)sc3c2c1	?	i	-7.0%	3.29µM*	?	?
CCOC(=O)c1[nH]c2ccccc2c1NC(=O)c1ccccc1OC	15.8µM*	i	7.2%	1.6%	?	?
Cc1ccc(Cl)cc1N1CCN(CCNC(=O)Nc2ccc(Cl)cc2)CC1	20µM*	i	?	-29.0%	?	?
Cc1cc2n(n1)CCC(=O)N2Cc1ccc(C(=O)Nc2cc(Cl)ccc2C)cc1	-2.6%	i	9.2%	0.3%	-6.0%	?
Cc1ccc2c(c1)c(=O)c1ccccc1n2CCCC(=O)Nc1c(F)cccc1F	-10.8%	1.12µM*	-2.5%	-5.3%	3.3%	12.3%
Cc1ccc(N(C)S(=O)(=O)c2ccc(-c3cnc(C4CC4)o3)cc2)cc1	?	i	-13.6%	0.6%	?	14.1µM*
CCOc1ccc(-c2nc3ccccc3c(=O)o2)cc1	6.31µM*	i	3.98µM*	4.5%	2.2%	-14.9%
CCN1C(=O)c2ccccc2S(=O)(=O)c2ccc(C(=O)NCc3ccc(OC)cc3)cc21	-4.7%	i	3.4%	2.9%	3.3%	18.1%
Cc1ccc(C2c3c(-c4ccccc4O)n[nH]c3C(=O)N2CCc2ccccc2)cc1 (stereo not drawn)	?	i	45.2%	16.5µM*	-25.2%	?
O=C(Nc1ccc(F)c(Cl)c1)C1CCCN(S(=O)(=O)c2cccc3nsnc23)C1 (stereo not drawn)	9.2%	i	46.2%	3.2%	-19.8%	?
Cc1csc2nc(-c3cccc(NC(=O)c4ccccc4F)c3)cn12	11.2µM*	i	?	0.6%	?	?
CCOc1ccc(S(=O)(=O)N(C(=O)c2ccncc2)c2ccc3oc(C)c(C(=O)OC)c3c2)cc1	?	i	41.9%	5.21µM*	?	?
CCN1CCc2nc3sc(C(=O)Nc4cccc(Cl)c4C)c(N)c3cc2C1	?	i	-4.4%	?	?	12.1µM*
CCCN(CCC)C(=O)c1cc2c(=O)n3cccc(C)c3nc2s1	-0.4%	20µM*	-5.3%	-1.3%	?	-34.9%
CCN1CCOC(=O)C1CC(=O)Nc1ccc(C(C)=O)cc1 (stereo not drawn)	·	i	·	?	19.9%	?
COc1ccc(CNC(=O)c2cc3sccc3n2Cc2ccc(C)cc2)cc1	-12.4%	i	-6.9%	-9.4%	-2.2%	-17.1%
